The values below come from ChEMBL document CHEMBL4513146, “CO-ADD screening of Karazin Kharkiv National University (Ukraine) compounds”.

In assay [1] the test system is Klebsiella pneumoniae. To be noted: Concentration 32 ug.mL-1;; ASSAY_TEST Inhibition of Bacterial Growth; detection method Absorption (OD600); MEDIA CAMHB; plate type 384well; NBS; CORNING #3640; time 18 hr.
Assay [2] has as its system Candida albicans. The note with it: Concentration 32 ug.mL-1; ASSAY_TEST Inhibition of Fungal Growth; detection method Absorption (OD530).
Assay [3] relates to Cryptococcus neoformans. The note with it: Concentration 32 ug.mL-1; ASSAY_TEST Inhibition of Fungal Growth; detection method Resazurin; Absorption (OD600-OD570); plate type 384well; NBS; CORNING #3640. In general terms: Alamar Blue is a resazurin reagent that responds to reducing activity.

Results with a measured potency or affinity are listed apart.

For orientation: Inhibition means the drop in the measured response relative to a control, in per cent.

With `Cc1nnc2c(=O)n(CC(=O)Nc3cccc(Br)c3)c3ccccc3n12`, the Inhibition in assay [1] is reported as 7.61%; in assay [2] it was -0.15%; in assay [3], -11.02%.

Consider `COC(=O)c1ccc(CN(c2ccc(C)cc2)S(=O)(=O)c2ccc3nnc(C)n3c2)o1`, for which the Inhibition in assay [1] was 8.84%; in assay [2], 0.1%; in assay [3] it was -13.09%.

As to `CCCCn1c(=O)c2sccc2n2c(CCC(=O)NC(C)C34CC5CC(CC(C5)C3)C4)nnc12` (stereo not given), the figures for the Inhibition in assay [1], in assay [2] and in assay [3] were 12.08%, -2.51% and -27.66%, respectively.

As to `Cc1cc(C)cc(Nc2nc(C)cc3nn(CC(=O)NC4CCCCC4)c(=O)n23)c1`, the values for the Inhibition in assay [1], in assay [2] and in assay [3] were 13.04%, 1.39% and -8.46%, respectively.

Turning to `COc1ccccc1NC(=O)Cn1nc2c(SC3CCCCC3)nccn2c1=O`, the Inhibition in assay [1] is -0.89%; in assay [2], 12.37%; in assay [3] it was -26.18%.

`CCc1nnc2c(S(=O)(=O)N(Cc3cccc(C)c3)c3cccc(Cl)c3)cccn12`: the Inhibition is 3.49% in assay [1], 3.58% in assay [2] and -6.66% in assay [3].

For the molecule `CCOc1ccc(-n2ccn3c(SCC(=O)NCc4ccccc4Cl)nnc3c2=O)cc1`, the Inhibition in assay [1] was 10.62%; in assay [2] it was 2.57%; in assay [3], -15.06%.

Consider `Cc1ccc(-c2cc3c4nn(CC(=O)Nc5cc(Cl)ccc5C)c(=O)n4ccn3n2)cc1C`, for which the Inhibition is on record as 6% in assay [1], 4.85% in assay [2] and -8.51% in assay [3].

Turning to `COc1ccc(NC(=O)CSc2nc3ccccc3n3c(C(C)C)nnc23)cc1Cl`, the Inhibition in assay [1] is 5.17%; in assay [2], 1.87%; in assay [3], -6.36%.

On to `CC(C)CCNC(=O)CSc1nnc2c(=O)n(Cc3ccc(F)cc3)ccn12`, for which the results for the Inhibition in assay [1], in assay [2] and in assay [3] were 4.54%, 1.44% and -7.36%, respectively.

On to `COc1ccc(-c2cc3c4nn(CC(=O)Nc5ccc(C)cc5)c(=O)n4ccn3n2)cc1`, for which the Inhibition is reported as 7.98% in assay [1], 8.11% in assay [2] and -26.93% in assay [3].

On to `Cc1ccccc1Oc1nccn2c(=O)n(CC(=O)Nc3ccccc3C(F)(F)F)nc12`, for which the Inhibition in assay [1] was 15.23%; in assay [2], -0.33%; in assay [3], -11.87%.

In the case of `O=C(Cn1nc2ccc(-c3ccc(Cl)cc3)nn2c1=O)N1CCN(c2ccccc2F)CC1`, the Inhibition in assay [1] is 1.3%; in assay [2], 2.81%; in assay [3], -11.05%.

Take `COc1ccc(-c2cc3c4nn(CC(=O)Nc5cc(Cl)ccc5C)c(=O)n4ccn3n2)cc1`: the Inhibition in assay [1] was 1.98%; in assay [2], 1.63%; in assay [3], -6.61%.

With `O=C(Cn1nc2ccc(Sc3cccc(F)c3)nn2c1=O)Nc1cccc(Cl)c1`, the Inhibition in assay [1] is -3.42%; in assay [2], 11.97%; in assay [3] it was -3.34%.

On to `COc1cccc(-n2ccn3c(=O)n(Cc4ccc([N+](=O)[O-])cc4)nc3c2=O)c1`, for which the Inhibition in assay [1] is 8.52%; in assay [2] it was 4.1%; in assay [3], -8.87%.

For the molecule `COc1cccc(Oc2nccn3c(=O)n(CC(=O)Nc4ccc(OC)c(Cl)c4)nc23)c1`, the results for the Inhibition in assay [1], in assay [2] and in assay [3] were 9.28%, 1.52% and -8.33%, respectively.

As to `Cc1cc(C)c(NC(=O)Cn2nc3ccc(SC(C)(C)C)nn3c2=O)c(C)c1`, the Inhibition in assay [1] is 14.36%; in assay [2], 2.38%; in assay [3], -25.26%.

With `Cc1cccc(C)c1NC(=O)Cn1nc2c(SC3CCCCC3)nccn2c1=O`, the Inhibition was 8.3% in assay [1], 20.03% in assay [2] and -18.68% in assay [3].

Consider `COC(=O)c1ccc(NC(=O)Cn2nc3ccc(S(=O)(=O)c4ccccc4)nn3c2=O)cc1`, for which the Inhibition in assay [1] is 3.88%; in assay [2], 1.43%; in assay [3], -5.62%.

As for `COc1ccc(NC(=O)c2ccc3nn(CC(=O)Nc4cccc(OC)c4)c(=O)n3c2)cc1`, the results for the Inhibition in assay [1], in assay [2] and in assay [3] were 8.13%, 4.49% and -9.24%, respectively.

For the molecule `Cc1ccc(Sc2nccn3c(=O)n(CC(=O)Nc4ccc(Br)cc4C)nc23)c(C)c1`, the Inhibition in assay [1] is -0.35%; in assay [2], -0.15%; in assay [3], -17.66%.

`O=c1c2nnc(-c3ccc([N+](=O)[O-])cc3)n2ccn1-c1ccc(F)c(F)c1`: the Inhibition is on record as 12.52% in assay [1], 2.2% in assay [2] and -9.46% in assay [3].

Regarding `Cc1ccc(-n2ccn3c(=O)n(Cc4cccc(Cl)c4)nc3c2=O)cc1C`, the results for the Inhibition in assay [1], in assay [2] and in assay [3] were 2.85%, 1.08% and -13.91%, respectively.

Consider `Cc1cccc(N(Cc2ccc(F)cc2)S(=O)(=O)c2cccn3c(C)nnc23)c1`, for which the Inhibition is listed as 7.81% in assay [1], 3.26% in assay [2] and -8.62% in assay [3].

On to `Cc1nnc2c(S(=O)(=O)N(Cc3cccc(F)c3)c3cccc(F)c3)cccn12`, for which the Inhibition is 14.45% in assay [1], 2.41% in assay [2] and -6.64% in assay [3].

In the case of `Cc1ccc(-c2ccc3nn(CC(=O)Nc4ccccc4)c(=O)n3n2)cc1C`, the Inhibition is 3.8% in assay [1], -1.46% in assay [2] and -10.8% in assay [3].

In the case of `COc1ccc(-c2cc3c4nn(CC(=O)Nc5cc(OC)cc(OC)c5)c(=O)n4ccn3n2)cc1`, the Inhibition in assay [1] is on record as 0.53%; in assay [2] it was 33.73%; in assay [3], -18.18%.

For `Cc1cccc(NC(=O)Cn2nc3ccc(-c4ccc(Cl)cc4)nn3c2=O)c1C`, the Inhibition in assay [1] is listed as 8.72%; in assay [2], 0.72%; in assay [3], -12.84%.

For `Cc1ccc2c(c1)N(C(=O)Cn1nc3ccc(SC(C)(C)C)nn3c1=O)CCO2`, the Inhibition is recorded as 14.93% in assay [1], 9.3% in assay [2] and -18.35% in assay [3].
